# Numbering of substitutions follows the chain as printed.
# Key:
# Test in all cases: PBM; 200 nM protein, PBS
# Conditions in all cases: dsDNA, one strand shown
# NKX2-5 [1] = biological target: NKX2-5 (Homo sapiens, UniProt P52952 125-210, R139K)
# VENTX [2] = biological target: T1, VENTX (Homo sapiens, UniProt O95231 78-163, R121Q)
# T1 sequence: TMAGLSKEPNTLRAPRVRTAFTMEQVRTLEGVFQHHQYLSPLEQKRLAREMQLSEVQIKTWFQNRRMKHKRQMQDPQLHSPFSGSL
# VENTX [3] = biological target: T2, VENTX (Homo sapiens, UniProt O95231 78-163)
# T2 sequence: T1 sequence with Q44R
# VENTX [4] = biological target: T3, VENTX (Homo sapiens, UniProt O95231 78-163, Y115F)
# T3 sequence: T1 sequence with Y38F, Q44R
# NKX2-5 [5] = biological target: NKX2-5 (Homo sapiens, UniProt P52952 125-210)
# Chain of NKX2-5 (Homo sapiens, UniProt P52952 125-210) (P52952 125-210): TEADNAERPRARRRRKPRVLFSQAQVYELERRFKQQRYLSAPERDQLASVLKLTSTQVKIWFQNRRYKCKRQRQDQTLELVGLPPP
# NKX2-4 [6] = biological target: T4, NKX2-4 (Homo sapiens, UniProt Q9H2Z4 175-261, P217L)
# T4 sequence: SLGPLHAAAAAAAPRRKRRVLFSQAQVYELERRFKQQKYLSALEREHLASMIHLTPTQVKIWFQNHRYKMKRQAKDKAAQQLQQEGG
# NKX2-4 [7] = biological target: T5, NKX2-4 (Homo sapiens, UniProt Q9H2Z4 175-261, T231S)
# T5 sequence: T4 sequence with L43P, T57S
# NKX2-4 [8] = biological target: T6, NKX2-4 (Homo sapiens, UniProt Q9H2Z4 175-261)
# T6 sequence: T4 sequence with L43P
# NKX2-4 [9] = biological target: T7, NKX2-4 (Homo sapiens, UniProt Q9H2Z4 175-261, R246Q)
# T7 sequence: T4 sequence with L43P, R72Q
# NKX2-6 [10] = biological target: T8, NKX2-6 (Homo sapiens, UniProt A6NCS4 118-204, R150C)
# T8 sequence: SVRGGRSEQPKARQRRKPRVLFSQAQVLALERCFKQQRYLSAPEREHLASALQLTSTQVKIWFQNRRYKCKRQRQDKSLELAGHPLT
# NKX2-6 [11] = biological target: T9, NKX2-6 (Homo sapiens, UniProt A6NCS4 118-204, F151L)
# T9 sequence: T8 sequence with C33R, F34L
# NKX3-2 [12] = biological target: NKX3-2 (Homo sapiens, UniProt P78367 192-278, P234S)
# Chain of NKX3-2 (Homo sapiens, UniProt P78367 192-278, P234S) (P78367 192-278 P234S): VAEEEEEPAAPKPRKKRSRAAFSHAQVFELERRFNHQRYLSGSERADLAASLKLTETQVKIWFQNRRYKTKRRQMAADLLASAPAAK
# NKX3-2 [13] = biological target: NKX3-2 (Homo sapiens, UniProt P78367 192-278)
# Chain of NKX3-2 (Homo sapiens, UniProt P78367 192-278) (P78367 192-278): as the sequence (P78367 192-278 P234S) above, with S43P counted along it
# HOXB9 = HOXB9 (Homo sapiens, UniProt P17482 171-250, R186Q)
# Chain of HOXB9 (P17482 171-250 R186Q): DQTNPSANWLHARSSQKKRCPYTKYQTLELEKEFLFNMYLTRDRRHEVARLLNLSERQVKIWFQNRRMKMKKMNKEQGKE
# NKX2-6 [14] = biological target: T10, NKX2-6 (Homo sapiens, UniProt A6NCS4 118-204)
# T10 sequence: T8 sequence with C33R
# Chain of NKX2-5 (Homo sapiens, UniProt P52952 125-210, R139K) (P52952 125-210 R139K): as the sequence (P52952 125-210) above, with R15K counted along it
sequence,measurement,setting,value
CACGGGCC,binding signal,NKX2-5 [1],"8.73 upbm affinity estimate (log intensity, higher = more binding, comparable within an allelic series)"
same,binding signal,VENTX [2],"7.96 upbm affinity estimate (log intensity, higher = more binding, comparable within an allelic series)"
same,binding signal,VENTX [3],"8.01 upbm affinity estimate (log intensity, higher = more binding, comparable within an allelic series)"
same,binding signal,VENTX [4],"7.92 upbm affinity estimate (log intensity, higher = more binding, comparable within an allelic series)"
same,binding signal,NKX2-5 [5],"8.71 upbm affinity estimate (log intensity, higher = more binding, comparable within an allelic series)"
ATCGGTGG,binding signal,NKX2-5 [1],"8.85 upbm affinity estimate (log intensity, higher = more binding, comparable within an allelic series)"
same,binding signal,NKX2-4 [6],"9.32 upbm affinity estimate (log intensity, higher = more binding, comparable within an allelic series)"
same,binding signal,NKX2-4 [7],"9.63 upbm affinity estimate (log intensity, higher = more binding, comparable within an allelic series)"
same,binding signal,NKX2-4 [8],"9.38 upbm affinity estimate (log intensity, higher = more binding, comparable within an allelic series)"
same,binding signal,NKX2-4 [9],"9.32 upbm affinity estimate (log intensity, higher = more binding, comparable within an allelic series)"
same,binding signal,NKX2-5 [5],"8.79 upbm affinity estimate (log intensity, higher = more binding, comparable within an allelic series)"
CCGACCTC,binding signal,NKX2-5 [1],"8.77 upbm affinity estimate (log intensity, higher = more binding, comparable within an allelic series)"
same,binding signal,VENTX [2],"7.98 upbm affinity estimate (log intensity, higher = more binding, comparable within an allelic series)"
same,binding signal,VENTX [3],"7.99 upbm affinity estimate (log intensity, higher = more binding, comparable within an allelic series)"
same,binding signal,VENTX [4],"8.1 upbm affinity estimate (log intensity, higher = more binding, comparable within an allelic series)"
same,binding signal,NKX2-5 [5],"8.83 upbm affinity estimate (log intensity, higher = more binding, comparable within an allelic series)"
AAGTGCCC,binding signal,NKX2-5 [1],"12.4 upbm affinity estimate (log intensity, higher = more binding, comparable within an allelic series)"
same,binding signal,NKX2-4 [6],"12.5 upbm affinity estimate (log intensity, higher = more binding, comparable within an allelic series)"
same,binding signal,NKX2-4 [7],"12.8 upbm affinity estimate (log intensity, higher = more binding, comparable within an allelic series)"
same,binding signal,NKX2-4 [8],"12.3 upbm affinity estimate (log intensity, higher = more binding, comparable within an allelic series)"
same,binding signal,NKX2-6 [10],"11.6 upbm affinity estimate (log intensity, higher = more binding, comparable within an allelic series)"
same,binding signal,NKX2-4 [9],"13 upbm affinity estimate (log intensity, higher = more binding, comparable within an allelic series)"
same,binding signal,NKX2-6 [11],"10.8 upbm affinity estimate (log intensity, higher = more binding, comparable within an allelic series)"
same,binding signal,NKX3-2 [12],"12.9 upbm affinity estimate (log intensity, higher = more binding, comparable within an allelic series)"
same,binding signal,NKX2-5 [5],"12.4 upbm affinity estimate (log intensity, higher = more binding, comparable within an allelic series)"
same,binding signal,NKX3-2 [13],"12.9 upbm affinity estimate (log intensity, higher = more binding, comparable within an allelic series)"
CATGCGCC,binding signal,NKX2-5 [1],"8.86 upbm affinity estimate (log intensity, higher = more binding, comparable within an allelic series)"
same,binding signal,HOXB9,"8.56 upbm affinity estimate (log intensity, higher = more binding, comparable within an allelic series)"
same,binding signal,NKX2-5 [5],"8.85 upbm affinity estimate (log intensity, higher = more binding, comparable within an allelic series)"
CGGTGCAG,binding signal,NKX2-5 [1],"8.83 upbm affinity estimate (log intensity, higher = more binding, comparable within an allelic series)"
same,binding signal,NKX2-4 [6],"9.49 upbm affinity estimate (log intensity, higher = more binding, comparable within an allelic series)"
same,binding signal,NKX2-4 [7],"9.46 upbm affinity estimate (log intensity, higher = more binding, comparable within an allelic series)"
same,binding signal,NKX2-4 [8],"9.46 upbm affinity estimate (log intensity, higher = more binding, comparable within an allelic series)"
same,binding signal,NKX2-4 [9],"9.48 upbm affinity estimate (log intensity, higher = more binding, comparable within an allelic series)"
same,binding signal,NKX2-5 [5],"8.91 upbm affinity estimate (log intensity, higher = more binding, comparable within an allelic series)"
AAGTGGTC,binding signal,NKX2-5 [1],"12.6 upbm affinity estimate (log intensity, higher = more binding, comparable within an allelic series)"
same,binding signal,NKX2-4 [6],"12.4 upbm affinity estimate (log intensity, higher = more binding, comparable within an allelic series)"
same,binding signal,NKX2-4 [7],"12.8 upbm affinity estimate (log intensity, higher = more binding, comparable within an allelic series)"
same,binding signal,NKX2-6 [10],"11.8 upbm affinity estimate (log intensity, higher = more binding, comparable within an allelic series)"
same,binding signal,NKX2-6 [14],"13.4 upbm affinity estimate (log intensity, higher = more binding, comparable within an allelic series)"
same,binding signal,NKX2-6 [11],"10.5 upbm affinity estimate (log intensity, higher = more binding, comparable within an allelic series)"
same,binding signal,NKX3-2 [12],"12.9 upbm affinity estimate (log intensity, higher = more binding, comparable within an allelic series)"
same,binding signal,NKX2-5 [5],"12.6 upbm affinity estimate (log intensity, higher = more binding, comparable within an allelic series)"
same,binding signal,NKX3-2 [13],"12.9 upbm affinity estimate (log intensity, higher = more binding, comparable within an allelic series)"
CGTGCACG,binding signal,NKX2-5 [1],"8.84 upbm affinity estimate (log intensity, higher = more binding, comparable within an allelic series)"
same,binding signal,HOXB9,"8.57 upbm affinity estimate (log intensity, higher = more binding, comparable within an allelic series)"
same,binding signal,NKX2-5 [5],"8.84 upbm affinity estimate (log intensity, higher = more binding, comparable within an allelic series)"
AGTACTTG,binding signal,NKX2-5 [1],"12.5 upbm affinity estimate (log intensity, higher = more binding, comparable within an allelic series)"
same,binding signal,NKX2-4 [6],"12.5 upbm affinity estimate (log intensity, higher = more binding, comparable within an allelic series)"
same,binding signal,NKX2-4 [7],"12.9 upbm affinity estimate (log intensity, higher = more binding, comparable within an allelic series)"
same,binding signal,NKX2-4 [8],"12.4 upbm affinity estimate (log intensity, higher = more binding, comparable within an allelic series)"
same,binding signal,NKX2-6 [10],"11.6 upbm affinity estimate (log intensity, higher = more binding, comparable within an allelic series)"
same,binding signal,NKX2-6 [14],"13.5 upbm affinity estimate (log intensity, higher = more binding, comparable within an allelic series)"
same,binding signal,NKX2-4 [9],"13 upbm affinity estimate (log intensity, higher = more binding, comparable within an allelic series)"
same,binding signal,NKX2-6 [11],"10.8 upbm affinity estimate (log intensity, higher = more binding, comparable within an allelic series)"
same,binding signal,NKX2-5 [5],"12.3 upbm affinity estimate (log intensity, higher = more binding, comparable within an allelic series)"
CTCAAGTA,binding signal,NKX2-5 [1],"12.7 upbm affinity estimate (log intensity, higher = more binding, comparable within an allelic series)"
same,binding signal,NKX2-4 [6],"12.7 upbm affinity estimate (log intensity, higher = more binding, comparable within an allelic series)"
same,binding signal,NKX2-4 [7],"13.1 upbm affinity estimate (log intensity, higher = more binding, comparable within an allelic series)"
same,binding signal,NKX2-4 [8],"12.6 upbm affinity estimate (log intensity, higher = more binding, comparable within an allelic series)"
same,binding signal,NKX2-6 [10],"11.8 upbm affinity estimate (log intensity, higher = more binding, comparable within an allelic series)"
same,binding signal,NKX2-6 [14],"13.6 upbm affinity estimate (log intensity, higher = more binding, comparable within an allelic series)"
same,binding signal,NKX2-4 [9],"13.3 upbm affinity estimate (log intensity, higher = more binding, comparable within an allelic series)"
same,binding signal,NKX2-6 [11],"10.8 upbm affinity estimate (log intensity, higher = more binding, comparable within an allelic series)"
same,binding signal,NKX2-5 [5],"12.6 upbm affinity estimate (log intensity, higher = more binding, comparable within an allelic series)"

# Source: PMC11006913
